High-throughput results deposited in PubChem BioAssay by National Center for Advancing Translational Sciences (NCATS).
VDR inh: vitamin D3 receptor (human) inhibition; 400,000 tested, 0.93% active; P11473; Potency, µM, hits mostly inhibitors; VDR-SRC2-3 peptide fluorescence polarization, 2 h
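Measured by FP: displacement of SRC2-3 coactivator peptide from VDR by library compounds, following a two-hour ambient incubation.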
12-LOX inh: blocks human arachidonate 12S-lipoxygenase; P18054; purified 12hLO, xylenol orange hydroperoxide absorbance; Potency, µM (doses to about 108 µM), hits mostly inhibitors; 580,000 tested, 1.1% active
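Purified human 12hLO at 150 nM in 25 mM Hepes, 0.01% Triton X-100, pH 7.0, preincubated 15 min at room temperature with compound. Reaction started with 40 uM arachidonic acid, 30 min at room temperature. Hydroperoxide measured by Fe-xylenol orange, 573/405 nm absorbance ratio.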
PLK1 PBD block: inhibitors of human PLK1 polo-box domain binding | Plk1 PBD binding of FITC phosphopeptide, fluorescence polarization | Potency, µM, hits mostly inhibitors | 360,000 tested, 2.8% active | AID 720504; also: series mostly up to about 57 µM; nearly all actives have a fitted effect of over 65% in size
Target sequence (P53350 whole entry, looked up, the tested form may be a part): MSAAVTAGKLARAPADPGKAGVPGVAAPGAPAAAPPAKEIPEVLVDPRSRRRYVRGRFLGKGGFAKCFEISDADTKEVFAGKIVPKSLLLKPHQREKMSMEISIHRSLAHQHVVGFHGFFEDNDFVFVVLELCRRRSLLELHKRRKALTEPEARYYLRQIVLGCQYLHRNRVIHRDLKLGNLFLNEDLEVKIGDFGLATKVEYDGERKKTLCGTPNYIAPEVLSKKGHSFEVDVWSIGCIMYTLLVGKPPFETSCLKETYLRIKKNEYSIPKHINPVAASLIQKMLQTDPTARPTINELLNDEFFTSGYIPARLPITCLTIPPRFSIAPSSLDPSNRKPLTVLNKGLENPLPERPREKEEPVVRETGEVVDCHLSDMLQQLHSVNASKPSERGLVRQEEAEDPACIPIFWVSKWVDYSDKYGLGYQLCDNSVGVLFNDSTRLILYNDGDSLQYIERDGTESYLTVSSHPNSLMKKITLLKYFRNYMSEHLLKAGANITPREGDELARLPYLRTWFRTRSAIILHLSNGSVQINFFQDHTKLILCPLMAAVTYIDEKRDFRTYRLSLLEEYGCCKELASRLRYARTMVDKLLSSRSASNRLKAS
KAT2A inh: inhibitors of human GCN5L2 histone acetyltransferase; Q92830; 390,000 tested, 0.21% active; GCN5L2 HAT assay, ThioGlo1 CoA-SH fluorescence; Potency, µM (doses to about 58.9 µM), most hits filed as inhibitors
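Compounds, pin-transferred from DMSO stocks, meet 20nM GCN5L2 for 15 min before the reaction begins with H3(1-25) peptide (75uM) and acetyl-CoA (70uM). Thiol-reactive ThioGlo1 reports CoA release over 20 min at room temperature.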
A number is an active result; - = inactive; ? = inconclusive; . = not tested or not shown; ! = not active in a repeat; [ ] = remark or other dose. A selection: hits, their analogues and other compounds. The true share with any hit is near 3%. Calls follow the shape of the dose curve; as a rule, active = well fitted curve in the direction sought with a large enough effect; inconclusive = small, poorly fitted or top-dose-only effect, or another doubt; inactive = no such curve, though single readings can be large; an effect the other way counts as inactive or inconclusive.

SMILES | VDR inh | 12-LOX inh | PLK1 PBD block | KAT2A inh
CC[C@H]1[C@@H]2C=C[C@@H]3[C@H]4C/C=C\C(=O)NCCC[C@@H]5NC(=O)C(=C5O)C(=O)CC[C@@H]4C[C@@H]3[C@H]2C[C@H]1C | 40µM | . | . | -
CC(=O)Nc1ccc(C2CC(c3ccc(Cl)cc3)=NN2c2ccccc2)cc1 (stereo unspecified) | - | ? | - | 32µM
COc1ccc(OCCOC(=O)c2nc3nccc(C)n3n2)cc1 | - | - | - | -
Cc1noc(C)c1[S+](=O)([O-])N1CCC2OCCN(Cc3ccccc3)C(=O)C2C1 (stereo unspecified) | . | 100µM | . | .
COc1ccc(-c2cc3nc4c(c(=O)n3[nH]2)CN(C(=O)CCCc2nc3ccccc3s2)CC4)cc1 | . | - | . | .
N#Cc1ccc(CS(=O)(=O)Cc2ccc(Cl)c(Cl)c2)cc1 | . | - | . | .
O=C(NCc1ccco1)c1ccc(C(=O)NCc2ccco2)s1 | - | - | 10.6µM | -
Oc1ccc(Br)cc1/C=N/n1c(C2CCCCC2)n[nH]c1=S | - | - | 26.7µM | -
CCCCOc1ccc(NC(=O)CCC)c2cccnc12 | . | - | . | .
CCOC(=O)NC(CN)c1ccccc1 (stereo unspecified) | . | - | . | .
N#Cc1c(N)n(-c2ccccc2)c(=O)c2cc([N+](=O)[O-])ccc12 | 44.7µM | - | - | -
COc1ccc(-c2csc(/C(C#N)=C\c3ccc(O)c([N+](=O)[O-])c3)n2)cc1OC | - | - | 27µM | ?
Cc1nc(Nc2ccc(Cl)c(Cl)c2)sc1C(=O)Nc1ccccc1 | ? | ? | 27µM | -
CCOc1ccc(CSCCNC(=S)Nc2ccc(OC)cc2)cc1 | - | 45µM | - | -
C=CCOc1ccc(C2C(C(=O)c3ccco3)=C(O)C(=O)N2c2nnc(C)s2)cc1 (stereo unspecified) | ? | ? | 21µM | -
Cc1occc1-c1nnc(SCC(=O)c2c[nH]c3ccccc23)n1C | - | - | 24µM | -
COc1ccc(C2CC(c3cccc(F)c3)=NN2c2ccc(S(N)(=O)=O)cc2)cc1 (stereo unspecified) | - | 32µM | - | -
Cc1c(Cl)cccc1NC(=O)CCNC(=O)N1CC(=O)Nc2ccccc21 | - | - | 27µM | -
CCOC(=O)c1c(-c2ccccc2)csc1NC(=O)c1cc(-c2ccc(Br)cc2)on1 | 79µM | - | . | -
CCc1ccc2oc(C(=O)Nc3cccc4cccnc34)c(C)c2c1 | . | - | . | .
CCCn1c(/C=C/c2ccccc2)nc2ccccc21 | - | - | - | -
COc1ccc(/C=C/C(=O)c2cc3c(cc2N)OCO3)cc1 | - | 35.5µM | - | -
CC1(OC(=O)c2ccc(Cl)nc2)C(=O)C=C2C=C(c3ccc(C#N)cc3)OC=C2C1=O (stereo unspecified) | 89µM! | . | . | .
CC(C#N)OC(=O)c1cc(C(C)C)nc2ccccc12 (stereo unspecified) | . | - | . | .
CCc1ccc(CNC(=O)c2cc3cc(C)ccc3[nH]2)cc1 | . | 35µM | . | .
SMILES | VDR inh | 12-LOX inh | PLK1 PBD block | KAT2A inh
COc1ccc(C(=O)/C=C/c2ccccc2F)c(OC(=O)c2ccccc2C)c1 | . | - | . | .
Clc1cccc(-c2csc(NC3CC3)n2)c1 | . | - | . | .
Cc1cc(SCC(=O)NC(=O)NCc2ccco2)nc2c(C)cccc12 | ? | 22µM | ? | -
CC1(C)C(=O)C=C[C@]2(C)C1CC(=O)[C@]1(C)C2CC[C@@]2(C)C(c3ccoc3)OC(=O)C3O[C@@]321 (stereo partly specified) | 20µM | . | . | -
O=C1NC(=O)C(c2ccccc2[N+](=O)[O-])=C1Nc1ccc(O)c(Cl)c1 | 44.7µM! | ? | - | ?
COC(=O)c1ccc2c(c1)N(Cc1ccc(F)cc1Cl)C(=O)c1ccccc1S2(=O)=O | . | - | . | .
Cc1cc(O)ccc1Nc1nc(-c2cccs2)cs1 | - | ? | - | -
Cc1ccc(-c2nc(CS(=O)(=O)Cc3cccc(F)c3)co2)cc1 | . | - | . | .
O=C(Nc1ccccc1)c1cc(=O)[nH]c2ccccc12 | . | - | . | .
Cc1ccc2cc(C3C(C#N)=C(N)Oc4c3ccc3cccnc43)c(=O)[nH]c2c1 (stereo unspecified) | - | 25.1µM | ? | -
O=C1/C(=C\c2ccc(O)cc2)SC(=S)N1/N=C/c1ccc(O)cc1 | - | - | - | ?
O=C(N/C(=C/c1ccccc1)C(=O)N1CCCCC1)c1ccccc1 | - | ? | - | -
COC(=O)C(NNc1ccccc1C)(NC(=O)c1ccc(F)cc1)C(F)(F)F (stereo unspecified) | - | ? | 27µM | -
CNC(=O)NCC12CC3CC(CC(C3)C1)C2 | - | - | - | -
O=C(/C=C/c1ccccc1)c1ccc2ccccc2c1O | . | - | . | .
CS(=O)(=O)N(CC(=O)N1CCN(Cc2ccccc2)CC1)C1CCCCC1 | - | - | - | -
CC1CCc2nn3ccn(CC(=O)Nc4ccc(F)cc4)c(=O)c3c2C1 (stereo unspecified) | . | - | . | .
CCOc1ccc2nc(N/C(N)=N/C(=S)Nc3ccc(C)c(C)c3)nc(C)c2c1 | ? | 44.7µM | - | -
Fc1ccc(OCc2nnc([C@H]3CCN(Cc4cccnc4)C3)o2)cc1 | . | - | . | .
Cc1nc2cc(NC(C)C(=O)Nc3ccc(OC(F)(F)F)cc3)ccc2o1 (stereo unspecified) | . | - | . | .
Cc1cccc(N2CCN(c3ccc(C(=O)O)cc3NC(=O)c3cccc(Cl)c3)CC2C)c1 (stereo unspecified) | - | 44.7µM | . | -
Cc1ccc(Cl)cc1NC(=O)CSc1ncc(-c2ccc(F)cc2)o1 | . | - | . | .
COC(=O)C1=C(C)NC(=O)/C1=C\c1cc(C)n(-c2cc(C)cc(C)c2)c1C | - | 40µM | - | -
CCOC(=O)CNC(=O)CCc1nnc2ccc(N3CCC(C)CC3)nn12 | ? | - | 23.8µM | ?
CC(=O)N1CCC(N2CCC(N3C(=O)C4(CCCCC4)C3c3ccncc3)CC2)CC1 (stereo unspecified) | . | - | . | .
SMILES | VDR inh | 12-LOX inh | PLK1 PBD block | KAT2A inh
Oc1ccc(Br)cc1C1C=C(c2ccc3c(c2)OCO3)NC(c2ccc(F)c(Br)c2)N1 (stereo unspecified) | 50µM | . | . | .
Cc1nonc1CC(=O)N1CCCC(CNS(=O)(=O)c2cccs2)C1 (stereo unspecified) | . | - | . | .
Cc1nc(C)c(C(=O)N(c2ccc(F)cc2)C(C(=O)NCC2CCCO2)c2ccccc2)s1 (stereo unspecified) | ? | - | ? | -
Cc1ccc(NC(=O)CC2SC(=O)N(c3ccccc3)C2=O)cc1 (stereo unspecified) | 28.2µM | ? | 6.7µM | -
Cc1cccc(C)c1NC(=S)NC(=O)c1ccc(Br)o1 | ? | 45µM | 6µM | -
CCc1ccc2n(-c3ccc(OC)cc3)c([S-])c(C(=O)Nc3cc(C)cc(C)c3)[n+]2c1 | - | - | - | -
O=C(O)c1ccccc1NS(=O)(=O)c1ccc(NN=Cc2ccc(F)cc2)c([N+](=O)[O-])c1 | - | . | 24µM | ?
CN(C)c1cccc(C(=O)N2CCN(C(=O)c3nnn4c3COC(c3ccc(Cl)cc3)C4)CC2)c1 (stereo unspecified) | . | - | . | .
CCc1ccc(C(=O)NC2CCN(c3cn[nH]c(=O)c3)CC2)cc1 | . | - | . | .
Cc1cnc(NC(=O)C(C)N2CCN(C)CC2)s1 (stereo unspecified) | - | 2.5µM | - | -
O=C(O)CCCCCN1C(=O)/C(=C/c2cn(-c3ccccc3)nc2-c2cccs2)SC1=S | - | ? | 27µM | .
